{"source": "PubChem BioAssay (NCATS)", "key": {"[1]": {"assay": "Identifying Small Molecule Inhibitors of Pancreatic Cancer Stem Cells (A2780, Spheroid) (AID 1259357);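 further: spheroids pre-formed over 14 days in stem cell medium on hydrogel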", "outline": "(§1)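 After a 4 h attachment period, compounds were pinned into wells and cultures held 48 h under standard incubator conditions. Viability was then measured as CellTiter-Glo luminescence following 10 min at room temperature.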"}, "[2]": {"assay": "Identifying Small Molecule Inhibitors of Pancreatic Cancer Stem Cells (SN12C, Adherent) (AID 1259358)", "outline": "(§2)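 Endpoint: ATP-based luminescence, 48 h drug exposure. Bortezomib at 9.2 uM final as full-kill control; DMSO vehicle as negative control; activity normalized between vehicle and cell-free wells.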"}, "[3]": {"assay": "Identifying Small Molecule Inhibitors of Pancreatic Cancer Stem Cells (SN12C, Spheroid) (AID 1259360)", "outline": "as §1"}, "[4]": {"assay": "Identifying Small Molecule Inhibitors of Pancreatic Cancer Stem Cells (A278, Adherent) (AID 1259361)", "outline": "as §2"}, "[5]": {"assay": "P-glycoprotein substrates identified in KB-8-5-11 adenocarcinoma cell line, qHTS therapeutic library screen (AID 1346987)", "outline": "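KB-8-5-11: colchicine-selected sub-line of KB-3-1 over-expressing P-gp; assay medium lacked colchicine. 72 h drug exposure at 37 degree C, CellTiter-Glo.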"}, "[6]": {"assay": "qHTS assay to identify small molecule inhibitors of chordoma cells - UCH-2 (AID 1259356)"}, "[7]": {"assay": "Natriuretic polypeptide receptor (hNpr1) antagonism - Pilot counterscreen GloSensor control cell line (AID 1347045; calls by dose curve)", "outline": "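HEK293 cells carrying the GloSensor cGMP sensor (GIP/pGS-40F) were loaded with 2% GloSensor reagent for 2 h, exposed to compounds for 30 min, and then stimulated with 50 uM sodium nitroprusside for 20 min at room temperature.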"}, "[8]": {"molecular_target": "Atrial natriuretic peptide receptor 1 (Homo sapiens) (UniProt P16066)", "sequence (P16066 whole entry, looked up)": "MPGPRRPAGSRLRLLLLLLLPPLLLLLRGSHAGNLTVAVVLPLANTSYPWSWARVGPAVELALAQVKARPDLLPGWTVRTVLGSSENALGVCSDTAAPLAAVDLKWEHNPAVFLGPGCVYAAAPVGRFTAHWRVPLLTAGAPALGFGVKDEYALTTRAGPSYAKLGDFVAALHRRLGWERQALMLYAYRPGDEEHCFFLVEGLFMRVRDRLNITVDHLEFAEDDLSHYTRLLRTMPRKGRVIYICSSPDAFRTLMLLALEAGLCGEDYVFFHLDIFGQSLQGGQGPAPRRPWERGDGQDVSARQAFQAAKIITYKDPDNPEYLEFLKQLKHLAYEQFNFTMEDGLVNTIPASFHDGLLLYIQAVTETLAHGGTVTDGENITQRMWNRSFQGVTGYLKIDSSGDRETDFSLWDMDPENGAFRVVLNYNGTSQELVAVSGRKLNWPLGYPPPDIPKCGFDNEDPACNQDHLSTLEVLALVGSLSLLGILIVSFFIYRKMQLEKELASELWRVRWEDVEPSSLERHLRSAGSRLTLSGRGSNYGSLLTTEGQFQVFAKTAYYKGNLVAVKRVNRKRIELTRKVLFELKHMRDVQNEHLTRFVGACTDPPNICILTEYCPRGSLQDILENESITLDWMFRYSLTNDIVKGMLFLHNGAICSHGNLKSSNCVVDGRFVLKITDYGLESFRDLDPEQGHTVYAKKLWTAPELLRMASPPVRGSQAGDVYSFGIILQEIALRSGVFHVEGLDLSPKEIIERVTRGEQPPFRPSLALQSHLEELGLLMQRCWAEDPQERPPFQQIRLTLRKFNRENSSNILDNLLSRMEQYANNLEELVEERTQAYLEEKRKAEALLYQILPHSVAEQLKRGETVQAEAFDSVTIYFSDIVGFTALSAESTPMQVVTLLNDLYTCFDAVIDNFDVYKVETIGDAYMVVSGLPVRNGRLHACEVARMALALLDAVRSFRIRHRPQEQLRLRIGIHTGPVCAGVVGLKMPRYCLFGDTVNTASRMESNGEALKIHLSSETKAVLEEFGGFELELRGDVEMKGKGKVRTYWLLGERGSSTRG", "assay": "Natriuretic polypeptide receptor (hNpr1) antagonism - Pilot screen (AID 1347049; calls by dose curve)", "outline": "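HEK293 cells expressing hNpr1 and GloSensor cGMP luciferase, 1500/well, loaded with 2% GloSensor reagent 2 h, compound 30 min at room temperature; luminescence read before and 20 min after 0.1 nM hNppA stimulation.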"}, "[9]": {"assay": "P-glycoprotein substrates identified in KB-3-1 adenocarcinoma cell line, qHTS therapeutic library screen (AID 1346986)", "details": "KB-3-1 parental cells viability, CellTiter-Glo, 72 h; at 44.5 µM (top of the series) unless noted", "outline": "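Compounds were tested in dose-response against KB-3-1 and KB-8-5-11 cells at 37 degree C for 72 h, and viability was measured by luminescence. AC50 values came from curve fitting with class-based activity calls.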"}}, "note": "Where “and” joins values, the source holds several entries; their conditions need not be identical. Equal entries are not always repeated. Records with an inconclusive call do not appear. Where a call stands in place of a potency, no number is given. Calls of active or inactive are those of the source. Unless noted, the call rests on the fitted dose curve; in most records, active means well fitted curve in the direction sought with a large enough effect; inconclusive means small, poorly fitted or top-dose-only effect, or another doubt; inactive means no such curve, though single readings can be large; an effect the other way counts as inactive or inconclusive. Wherever outcome is given: nearly all actives have a fitted effect of over 60% in size. Wherever potency is given: nearly all actives have a fitted effect of over 65% in size. Wherever potency is given: potency means the concentration at half of the fitted maximal effect.", "data": [{"smiles": "CC(=O)O[C@@]12CO[C@@H]1C[C@H](O)[C@@]1(C)C(=O)[C@H](O)C3=C(C)[C@@H](OC(=O)[C@H](O)[C@@H](NC(=O)OC(C)(C)C)c4ccccc4)C[C@@](O)([C@@H](OC(=O)c4ccccc4)[C@H]21)C3(C)C", "values": [{"measurement": "outcome", "setting": "[1]", "value": "inactive"}, {"measurement": "outcome", "setting": "[2]", "value": "inactive"}, {"measurement": "outcome", "setting": "[3]", "value": "inactive"}, {"measurement": "IC50 (viability decrease)", "setting": "[4]", "value": "inactive"}, {"measurement": "Potency", "setting": "[5]", "value": "6.51 µM (active) and 4.11 µM (active)"}]}, {"smiles": "CNCCCC1c2ccccc2C=Cc2ccccc21", "values": [{"measurement": "outcome", "setting": "[6]", "value": "inactive"}, {"measurement": "outcome", "setting": "[7]", "value": "inactive"}, {"measurement": "outcome", "setting": "[8]", "value": "inactive"}]}, {"smiles": "COc1cc2[nH]c(=O)[nH]c(=O)c2cc1OC", "values": [{"measurement": "Potency", "setting": "[5]", "value": "inactive"}]}, {"smiles": "NC1CCN(c2cccc(Cl)n2)CC1", "values": [{"measurement": "outcome", "setting": "[6]", "value": "inactive"}, {"measurement": "Potency", "setting": "[5]", "value": "inactive"}, {"measurement": "outcome", "setting": "[7]", "value": "inactive"}, {"measurement": "outcome", "setting": "[8]", "value": "inactive"}]}, {"smiles": "NS(=O)(=O)c1cc2c(cc1C(F)(F)F)NC(Cc1ccccc1)NS2(=O)=O", "note": "(centres undefined)", "values": [{"measurement": "Potency", "setting": "[5]", "value": "inactive"}]}, {"smiles": "C[C@H](NC(CCc1ccccc1)C(=O)O)C(=O)N1CCC[C@H]1C(=O)O", "note": "(some centres undefined)", "values": [{"measurement": "Potency", "setting": "[5]", "value": "inactive"}]}, {"smiles": "CC1=C(/C=C/C(C)=C/C=C/C(C)=C/C(=O)O)C(C)(C)CCC1", "values": [{"measurement": "outcome", "setting": "[6]", "value": "inactive"}, {"measurement": "outcome", "setting": "[8]", "value": "inactive"}]}, {"smiles": "CC(C(O)c1ccc(O)cc1)N1CCC(Cc2ccccc2)CC1", "note": "(centres undefined)", "values": [{"measurement": "outcome", "setting": "[9]", "value": "inactive [at 17.4 µM]"}, {"measurement": "Potency", "setting": "[5]", "value": "inactive"}, {"measurement": "outcome", "setting": "[7]", "value": "inactive"}, {"measurement": "outcome", "setting": "[8]", "value": "inactive"}]}, {"smiles": "CC1=C(CC(=O)O)c2cc(F)ccc2/C1=C\\c1ccc(S(C)=O)cc1", "note": "(centres undefined)", "values": [{"measurement": "outcome", "setting": "[6]", "value": "inactive"}, {"measurement": "Potency", "setting": "[5]", "value": "inactive"}, {"measurement": "outcome", "setting": "[8]", "value": "inactive"}]}]}
